For nine molecules, Potency and outcome results are on record in PubChem BioAssay (Tox21).

Molecules are shown by their SMILES. Inconclusive results are not listed. A number with no mark means an inactive call. The source made the active and inactive calls. Unless noted, the call rests on the fitted dose curve; in most records, active means well fitted curve in the direction sought with a large enough effect in the repeat runs; inconclusive means weak or mixed curves; inactive means no such curve, though single readings can be large; an effect the other way counts as inactive or inconclusive.

Assay [1] can be described thus: qHTS assay to identify aromatase inhibitors - cell viability counter screen (AID 743084).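 Further: cells stimulated with testosterone during compound exposure; nearly all actives have a fitted effect of over 55% in size.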
Assay [2] can be described thus: qHTS assay to identify small molecule that activate the aryl hydrocarbon receptor (AhR) signaling pathway - cell viability counter screen (AID 743086). Further: nearly all actives have a fitted effect of over 45% in size. Further: potency means the concentration at half of the fitted maximal effect. The method in brief: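 HepG2-AhR-luc (HG2L7.5c1) cells, 4000/well, treated 24 h at 37 C with compound; viability measured as CellTiter-Fluor fluorescence after 30 min in the same wells as the luciferase read.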
(Quantitative high-throughput screening tests each substance at several concentrations.)

Assay [3] can be described thus: qHTS assay to identify small molecule antagonists of the peroxisome proliferator-activated receptor gamma (PPARg) signaling pathway - cell viability counter screen (AID 743194). Further: nearly all actives have a fitted effect of over 55% in size. Further: potency means the concentration at half of the fitted maximal effect. The method in brief:
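Cytotoxicity counter screen in PPARg-bla HEK293H cells, same wells as reporter assay. Compounds plus 50 nM rosiglitazone (final) for 17 h at 37 C, then viability read by CellTiter-Glo luminescence.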

Assay [4] can be described thus: qHTS assay for small molecule agonists of the antioxidant response element (ARE) signaling pathway - cell viability counter screen (AID 743203; calls by dose curve; further: nearly all actives have a fitted effect of over 55% in size; further: potency means the concentration at half of the fitted maximal effect). In short, it runs like this: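 Parallel cytotoxicity read-out for the ARE-bla screen: HepG2 reporter cells, 16 hrs with compounds, then CellTiter-Glo luminescence.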
Assay [5] in a line: qHTS assay for small molecule activators of the heat shock response signaling pathway - cell viability counter screen (AID 743209). Further: nearly all actives have a fitted effect of over 50% in size. The method in brief:
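To flag cytotoxic compounds, HSE-bla HeLa cells plated at 1500 cells/well were dosed for 5 h at 37 C, followed by the reporter FRET read and then CellTiter-Glo, with luminescence recorded 30 min after reagent addition.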

The nature of assay [6]: qHTS assay to identify small molecule agonists of the peroxisome proliferator-activated receptor delta (PPARd) signaling pathway - cell viability counter screen (AID 743211). Further: nearly all actives have a fitted effect of over 55% in size. Further: potency means the concentration at half of the fitted maximal effect. In short, it runs like this:
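Viability was measured as CellTiter-Glo luminescence (30 min, room temperature) in the same wells as the beta-lactamase readout. GeneBLAzer PPARd UAS-bla HEK293H cells received compound after 5 h plating and were incubated 17 h at 37 C.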

Assay [7] concerns the target Peroxisome proliferator-activated receptor delta (Homo sapiens) (UniProt Q03181). In words: qHTS assay to identify small molecule agonists of the peroxisome proliferator-activated receptor delta (PPARd) signaling pathway (AID 743212; calls by dose curve; further: potency means the concentration at half of the fitted maximal effect). The method in brief:
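Read-out: beta-lactamase FRET fluorescence after 2 h room-temperature incubation with LiveBLAzer B/G substrate. Cells were HEK293H carrying a UAS-bla reporter for PPARd, treated at 37 C with DMSO-dissolved compounds.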

Assay [8] is described as follows: qHTS assay to identify small molecule antagonists of the peroxisome proliferator-activated receptor delta (PPARd) signaling pathway - cell viability counter screen (AID 743213). Further: nearly all actives have a fitted effect of over 50% in size. Further: potency means the concentration at half of the fitted maximal effect. The method in brief:
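In this counter screen, HEK293H cells carrying a UAS-beta-lactamase reporter are co-treated with test compounds and 300 nM L165041 (final) for 17 h at 37 C; cell viability is quantified by CellTiter-Glo luminescence.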

The target of assay [9] is Peroxisome proliferator-activated receptor delta (Homo sapiens) (UniProt Q03181). The assay can be described thus: qHTS assay to identify small molecule antagonists of the peroxisome proliferator-activated receptor delta (PPARd) signaling pathway (AID 743215; active means well fitted inhibition curve with a large enough effect in the signal ratio in the repeat runs, not every such curve was filed as active; the % refers to the signal ratio;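 further: cells stimulated with agonist L165041 at 300 nM final during compound exposure; series mostly up to about 62 µM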). In short, it runs like this:
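Screen format: qHTS, antagonist mode. HEK293H PPARd-bla cells received compound and 300 nM L165041 (final), 17 h, 37 C. Beta-lactamase detected via FRET substrate fluorescence, 2 h, room temperature.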

A short description of assay [10]: qHTS assay to identify small molecule agonists of the farnesoid-X-receptor (FXR) signaling pathway - cell viability counter screen (AID 743218). Further: nearly all actives have a fitted effect of over 45% in size. Further: potency means the concentration at half of the fitted maximal effect. The method in brief:
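Same-well cytotoxicity check on FXR-UAS-bla HEK 293T cells: 5 h attachment, 16 h compound at 37 C, CellTiter-Glo luminescence read at room temperature after 30 min.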

The target in assay [11] is Bile acid receptor (Homo sapiens) (UniProt Q96RI1). In words: qHTS assay to identify small molecule agonists of the farnesoid-X-receptor (FXR) signaling pathway (AID 743220; active means well fitted activation curve with a large enough effect in the signal ratio in the repeat runs, not every such curve was filed as active; the % refers to the signal ratio). In short, it runs like this: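 FXR-UAS-bla HEK 293T cells carrying a UAS-driven beta-lactamase reporter were plated for 5 h at 37C/5% CO2, then exposed to DMSO-dissolved Tox21 10K compounds for 16 h at 37C. A LiveBLAzer B/G FRET substrate was loaded for 2 h at room temperature before fluorescence reading.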

Assay [12] in a line: qHTS assay to identify small molecule antagonists of the farnesoid-X-receptor (FXR) signaling pathway - cell viability counter screen (AID 743221; active means well fitted cell-killing curve with a large enough effect in the repeat runs, not every such curve was filed as active; further: nearly all actives have a fitted effect of over 50% in size; further: potency means the concentration at half of the fitted maximal effect). The method in brief: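 Cytotoxicity counter screen run in the FXR-bla reporter wells: HEK 293T cells exposed to compound with 50 uM (final) chenodeoxycholic acid for 16 h, 37 C, then viability measured by CellTiter-Glo luminescence after 30 min, room temperature.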

In assay [13] the target is Aryl hydrocarbon receptor (Homo sapiens) (UniProt P35869). In words: qHTS assay to identify small molecule that activate the aryl hydrocarbon receptor (AhR) signaling pathway (AID 743085). Further: nearly all actives have a fitted effect of over 15% in size. Further: potency means the concentration at half of the fitted maximal effect.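 On activation: HG2L7.5c1 human HepG2 liver cells with stably integrated DRE-driven firefly reporter; series mostly up to about 70 µM.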 In short, it runs like this: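 Luminescence (ONE-Glo) from a dioxin-responsive-element luciferase reporter in HG2L7.5c1 HepG2 cells after 24 hr compound exposure at 37C; viability measured by CellTiter-Fluor fluorescence beforehand.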

Assay [14] in a line: qHTS assay for small molecule agonists of the antioxidant response element (ARE) signaling pathway (AID 743202; active means well fitted activation curve with a large enough effect in the signal ratio in the repeat runs, not every such curve was filed as active; the % refers to the signal ratio; further: potency means the concentration at half of the fitted maximal effect). In short, it runs like this: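 HepG2 ARE-bla reporter line, 2,000 cells/well; 5 h preincubation 37 C/5% CO2; compound (DMSO) 16 h 37 C; B/G FRET substrate 2 h RT; fluorescence intensity.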
Assay [15] has as its target Vitamin D3 receptor (Homo sapiens) (UniProt P11473). In words: qHTS assay to identify small molecule agonists of the vitamin D receptor (VDR) signaling pathway (AID 743222; calls by dose curve). In short, it runs like this:
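Using LiveBLAzer B/G FRET detection, agonism was scored in VDR-bla cells exposed overnight (16 h, 37C) to DMSO-dissolved compounds; substrate incubation was 2 h at room temperature.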

Assay [16] shares this target. The assay can be described thus: qHTS assay to identify small molecule antagonists of the vitamin D receptor (VDR) signaling pathway (AID 743223; active means well fitted inhibition curve with a large enough effect in the signal ratio in the repeat runs, not every such curve was filed as active; the % refers to the signal ratio). The method in brief:
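Antagonist mode: compound added to VDR-bla cells alongside agonist 1alpha,25-dihydroxyvitamin D3 (3 nM final), incubation 16 h at 37C. Read-out is LiveBLAzer FRET fluorescence, 2 h at room temperature.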

The target in assay [17] is Peroxisome proliferator-activated receptor gamma (Homo sapiens) (UniProt P37231). In words: qHTS assay to identify small molecule antagonists of the peroxisome proliferator-activated receptor gamma (PPARg) signaling pathway (AID 743191; calls by dose curve; further: nearly all actives have a fitted effect of over 30% in size; further: potency means the concentration at half of the fitted maximal effect). In short, it runs like this: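 GeneBLAzer PPARg UAS-bla HEK293H cells, 5 h post-plating, exposed to compounds 17 h at 37C. LiveBLAzer B/G FRET substrate added for 1 h at room temperature; beta-lactamase reporter read by fluorescence intensity.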

Assay [18] has the same target. In words: qHTS assay to identify small molecule agonists of the peroxisome proliferator-activated receptor gamma (PPARg) signaling pathway (AID 743094; active means well fitted activation curve with a large enough effect in the signal ratio in the repeat runs, not every such curve was filed as active; the % refers to the signal ratio; further: potency means the concentration at half of the fitted maximal effect). The method in brief:
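Fluorescence-based beta-lactamase readout in HEK293H PPARg UAS-bla cells after 17 h compound exposure (37C) and 1 h B/G FRET substrate incubation at room temperature.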

Assay [19] in a line: qHTS assay for small molecule activators of the heat shock response signaling pathway (AID 743210; active means well fitted activation curve with a large enough effect in the signal ratio in the repeat runs, with a control signal flat, not every such curve was filed as active; the % refers to the signal ratio; further: series mostly up to about 63 µM). In short, it runs like this: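 Beta-lactamase reporter read-out: FRET substrate fluorescence after 2.5 h at RT, following 5 h compound treatment at 37 C of HeLa cells carrying HSE-driven bla reporter; quantitative HTS format.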
The target of assay [20] is Bile acid receptor (Homo sapiens) (UniProt Q96RI1). In words: qHTS assay to identify small molecule antagonists of the farnesoid-X-receptor (FXR) signaling pathway (AID 743217; active means well fitted inhibition curve with a large enough effect in the signal ratio in the repeat runs, not every such curve was filed as active; the % refers to the signal ratio). In short, it runs like this: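 Quantitative HTS, beta-lactamase reporter format: FXR-UAS-bla HEK 293T cells co-treated 16 h at 37 °C with compounds and 50 uM final chenodeoxycholic acid, then read by B/G FRET fluorescence.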

Sequence of Peroxisome proliferator-activated receptor delta (Homo sapiens) (Q03181 whole entry, looked up): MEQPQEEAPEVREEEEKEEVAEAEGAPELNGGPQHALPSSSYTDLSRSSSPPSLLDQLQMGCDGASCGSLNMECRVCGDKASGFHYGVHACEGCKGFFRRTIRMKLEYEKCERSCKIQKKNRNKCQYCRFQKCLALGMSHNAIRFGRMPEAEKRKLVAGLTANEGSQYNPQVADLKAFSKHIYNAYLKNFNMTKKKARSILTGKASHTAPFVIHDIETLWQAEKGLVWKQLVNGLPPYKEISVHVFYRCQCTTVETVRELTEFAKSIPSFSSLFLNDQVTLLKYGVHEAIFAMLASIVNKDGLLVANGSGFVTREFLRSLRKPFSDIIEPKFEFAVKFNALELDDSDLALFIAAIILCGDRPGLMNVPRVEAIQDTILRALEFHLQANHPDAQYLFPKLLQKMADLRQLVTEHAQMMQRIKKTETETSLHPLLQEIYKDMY
Sequence of Aryl hydrocarbon receptor (Homo sapiens) (P35869 whole entry, looked up): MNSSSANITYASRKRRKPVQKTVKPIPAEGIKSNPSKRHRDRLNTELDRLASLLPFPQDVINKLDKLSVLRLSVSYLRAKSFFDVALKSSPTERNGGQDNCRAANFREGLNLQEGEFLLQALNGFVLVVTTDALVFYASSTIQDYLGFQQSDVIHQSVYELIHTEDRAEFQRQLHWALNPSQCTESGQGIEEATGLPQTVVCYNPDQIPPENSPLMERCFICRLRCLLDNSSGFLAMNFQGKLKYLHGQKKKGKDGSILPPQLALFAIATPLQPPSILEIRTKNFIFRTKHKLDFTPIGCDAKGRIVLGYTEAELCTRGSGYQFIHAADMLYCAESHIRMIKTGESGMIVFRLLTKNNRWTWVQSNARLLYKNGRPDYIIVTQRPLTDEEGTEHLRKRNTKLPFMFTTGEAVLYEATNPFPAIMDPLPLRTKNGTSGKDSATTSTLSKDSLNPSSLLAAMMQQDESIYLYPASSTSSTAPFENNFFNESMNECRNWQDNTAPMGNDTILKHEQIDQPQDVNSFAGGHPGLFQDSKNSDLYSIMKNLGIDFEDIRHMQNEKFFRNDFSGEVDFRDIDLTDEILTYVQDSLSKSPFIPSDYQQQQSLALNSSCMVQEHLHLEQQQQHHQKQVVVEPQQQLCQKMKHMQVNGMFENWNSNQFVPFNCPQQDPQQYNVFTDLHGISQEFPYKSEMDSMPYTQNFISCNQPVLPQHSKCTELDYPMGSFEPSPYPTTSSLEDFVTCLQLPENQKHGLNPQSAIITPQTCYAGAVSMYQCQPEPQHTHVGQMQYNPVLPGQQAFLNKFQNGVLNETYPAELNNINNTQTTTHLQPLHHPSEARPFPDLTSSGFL
Sequence of Peroxisome proliferator-activated receptor gamma (Homo sapiens) (P37231 whole entry, looked up): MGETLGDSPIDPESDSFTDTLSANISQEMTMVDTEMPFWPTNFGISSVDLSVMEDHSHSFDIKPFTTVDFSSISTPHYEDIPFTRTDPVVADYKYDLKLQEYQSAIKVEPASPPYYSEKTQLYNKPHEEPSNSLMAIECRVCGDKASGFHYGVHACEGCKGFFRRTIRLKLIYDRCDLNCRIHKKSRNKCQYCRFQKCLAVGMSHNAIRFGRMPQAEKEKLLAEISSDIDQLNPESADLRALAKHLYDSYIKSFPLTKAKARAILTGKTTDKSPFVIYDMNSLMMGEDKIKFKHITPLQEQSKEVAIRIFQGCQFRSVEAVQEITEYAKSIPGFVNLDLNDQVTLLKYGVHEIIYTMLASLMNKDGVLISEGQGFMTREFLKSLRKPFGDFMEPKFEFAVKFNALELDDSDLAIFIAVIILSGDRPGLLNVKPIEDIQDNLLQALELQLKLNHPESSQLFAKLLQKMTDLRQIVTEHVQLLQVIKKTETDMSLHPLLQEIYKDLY
Sequence of Bile acid receptor (Homo sapiens) (Q96RI1 whole entry, looked up): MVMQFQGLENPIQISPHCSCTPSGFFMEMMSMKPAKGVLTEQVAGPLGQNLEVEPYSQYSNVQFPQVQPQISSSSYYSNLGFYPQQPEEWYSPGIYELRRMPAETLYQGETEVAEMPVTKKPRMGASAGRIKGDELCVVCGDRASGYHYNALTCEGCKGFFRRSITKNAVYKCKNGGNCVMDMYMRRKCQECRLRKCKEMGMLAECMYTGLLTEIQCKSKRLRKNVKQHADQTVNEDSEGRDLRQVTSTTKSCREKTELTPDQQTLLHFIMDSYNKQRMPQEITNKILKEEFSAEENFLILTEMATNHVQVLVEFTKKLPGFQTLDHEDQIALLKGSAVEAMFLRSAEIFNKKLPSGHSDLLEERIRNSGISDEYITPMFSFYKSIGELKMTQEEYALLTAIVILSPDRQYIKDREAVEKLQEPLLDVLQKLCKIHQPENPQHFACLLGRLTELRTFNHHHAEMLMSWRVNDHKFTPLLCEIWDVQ
Sequence of Vitamin D3 receptor (Homo sapiens) (P11473 whole entry, looked up): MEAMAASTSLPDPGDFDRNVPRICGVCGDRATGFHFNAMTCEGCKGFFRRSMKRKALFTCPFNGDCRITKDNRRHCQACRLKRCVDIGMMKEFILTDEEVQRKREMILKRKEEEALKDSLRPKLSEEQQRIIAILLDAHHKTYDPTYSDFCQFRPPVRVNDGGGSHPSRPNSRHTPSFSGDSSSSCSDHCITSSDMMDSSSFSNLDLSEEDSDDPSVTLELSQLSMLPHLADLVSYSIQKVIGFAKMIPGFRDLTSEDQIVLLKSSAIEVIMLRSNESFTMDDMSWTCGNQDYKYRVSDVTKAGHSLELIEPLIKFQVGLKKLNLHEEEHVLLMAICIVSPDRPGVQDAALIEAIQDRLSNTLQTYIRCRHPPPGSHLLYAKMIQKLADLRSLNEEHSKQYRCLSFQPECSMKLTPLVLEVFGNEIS

Turning to `CC(C)CC(=O)C1C(=O)c2ccccc2C1=O`, the Potency result in assay [1], in [2], in [3], in [4], in [5] and in [6] was “inactive” each time. The Potency entry in assay [7], in assay [8], in [9], in [10], in assay [11] and in assay [12] was “inactive” each time.
Take `Cc1cccc(C)c1OCC(=O)N[C@@H](Cc1ccccc1)[C@@H](O)C[C@H](Cc1ccccc1)NC(=O)[C@H](C(C)C)N1CCCNC1=O`: the Potency result in assay [13], in [4], in assay [5], in [8], in assay [9] and in assay [15] was “inactive” each time. Besides, the Potency was 23.7 µM (active) in assay [2] and 29.8 µM (active) in assay [14]. The molecule was called inactive in assay [16].
Regarding `Cc1cc(N)c2cc(NC(=O)Nc3ccc4nc(C)cc(N)c4c3)ccc2n1`, the Potency entry in [1], in [2], in assay [5], in assay [11] and in assay [15] was “inactive” throughout. Moreover, the Potency in assay [12] was 18.8 µM (active). Moreover, in assay [16], the result was inactive.
`COc1ccc(C(=O)Nc2nc3ccccc3c(NCc3ccccc3)c2C#N)cc1`: the Potency is 7.7 µM (active) in [13] and 1.74 µM (active) in assay [17]. Further, the Potency entry in assay [3], in [4], in assay [5], in assay [6], in assay [8] and in [10] was “inactive” throughout. In addition, the Potency entry in [11] and in assay [12] was “inactive” in each case.
For the molecule `CCCCCCCCCCCCCCOS(=O)(=O)O`, the Potency entry in [13], in [2], in assay [18], in assay [17], in assay [3] and in assay [9] was “inactive” throughout. In addition, the Potency result in assay [15] was “inactive”. Moreover, the Potency in assay [4] is 61.1 µM (active); in assay [6] it was 43.6 µM (active); in assay [8], 43.6 µM (active); in [10] it was 54.9 µM (active). For the same molecule, the result in assay [16] was inactive.
For `CCCCCC[C@@H](O)C/C=C\CCCCCCCC(=O)OC`, the Potency entry in assay [1], in assay [2], in assay [18], in [14], in assay [4] and in assay [5] was “inactive” throughout. For the same molecule, the Potency entry in [19], in assay [6], in assay [8], in assay [10], in assay [12] and in [15] was “inactive” throughout.
For `CN1CCC(=C2c3ccccc3Sc3ccccc32)CC1`, the Potency entry in [13], in assay [18], in assay [17], in [14], in assay [5] and in [19] was “inactive” each time. The Potency entry in [9], in [20], in [11] and in [15] was “inactive” in each case. Besides, the Potency in assay [2] was 29.8 µM (active); in [6], 26.6 µM (active). Also, the call in assay [16] was inactive.
In the case of `CCO[C@H](Cc1ccc(OCCc2ccc(OS(C)(=O)=O)cc2)cc1)C(=O)O`, the Potency result in [1], in [3], in assay [4], in [6], in assay [8] and in assay [9] was “inactive” throughout. For the same molecule, the Potency entry in assay [12] and in assay [15] was “inactive” each time. For the same molecule, the Potency was 0.12 µM (active) in assay [18] and 11.9 µM (active) in assay [7].
`O=S(c1cc(Cl)cc(Cl)c1O)c1cc(Cl)cc(Cl)c1O`: the Potency entry in [13] and in assay [2] was “inactive” each time. Besides, the Potency is 26.6 µM (active) in assay [3], 11.9 µM (active) in [4] and 23.7 µM (active) in assay [6].
